Columns and labels:
U-2932 [1] = assay: growth inhibition by drug alone (1 - RLU/untreated control) (fraction); higher = stronger inhibition; details: 177Lu-lilotomab satetraxetan 0 ug/ml
How it was run: (§1)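 Growth inhibition was calculated from RealTime-Glo RLU against untreated no-drug wells. Values equal 1 − RLU/mean of 48 untreated no-drug wells per plate, read daily from day 3 after 1 h at 37°C. RIVA and U-2932 cells, with or without 18 h pretreatment by a radiolabelled anti-CD37 antibody conjugate (~600 MBq/mg; 0.5 µg/ml RIVA, 1 µg/ml U-2932), were washed and plated at 3,000 cells/well on compound-printed plates at 10/100 nM (RIVA) or 10/1,000 nM (U-2932).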

RIVA [2] = assay: as above; details: 177Lu-lilotomab satetraxetan 0 ug/ml
How it was run: as §1

U-2932 [3] = assay: growth inhibition by drug plus 177Lu-lilotomab satetraxetan (1 - RLU/untreated control) (fraction); higher = stronger inhibition; details: 177Lu-lilotomab satetraxetan 1 ug/ml
How it was run: as §1

RIVA [4] = assay: as above; details: 177Lu-lilotomab satetraxetan 0.5 ug/ml
How it was run: as §1

SMILES | growth inhibition by drug alone (U-2932 [1]; 10 nM, time (day): 3) | growth inhibition by drug alone (U-2932 [1]; 10 nM, time (day): 4) | growth inhibition by drug alone (U-2932 [1]; 10 nM, time (day): 5) | growth inhibition by drug alone (U-2932 [1]; 10 nM, time (day): 6) | growth inhibition by drug alone (U-2932 [1]; 1000 nM, time (day): 3) | growth inhibition by drug alone (U-2932 [1]; 1000 nM, time (day): 4) | growth inhibition by drug alone (U-2932 [1]; 1000 nM, time (day): 5) | growth inhibition by drug alone (U-2932 [1]; 1000 nM, time (day): 6) | growth inhibition by drug alone (RIVA [2]; 10 nM, time (day): 3) | growth inhibition by drug alone (RIVA [2]; 10 nM, time (day): 4) | growth inhibition by drug alone (RIVA [2]; 10 nM, time (day): 5) | growth inhibition by drug alone (RIVA [2]; 10 nM, time (day): 6) | growth inhibition by drug alone (RIVA [2]; 100 nM, time (day): 3) | growth inhibition by drug alone (RIVA [2]; 100 nM, time (day): 4) | growth inhibition by drug alone (RIVA [2]; 100 nM, time (day): 5) | growth inhibition by drug alone (RIVA [2]; 100 nM, time (day): 6) | growth inhibition by drug plus 177Lu-lilotomab satetraxetan (U-2932 [3]; 10 nM, time (day): 3) | growth inhibition by drug plus 177Lu-lilotomab satetraxetan (U-2932 [3]; 10 nM, time (day): 4) | growth inhibition by drug plus 177Lu-lilotomab satetraxetan (U-2932 [3]; 10 nM, time (day): 5) | growth inhibition by drug plus 177Lu-lilotomab satetraxetan (U-2932 [3]; 10 nM, time (day): 6) | growth inhibition by drug plus 177Lu-lilotomab satetraxetan (U-2932 [3]; 1000 nM, time (day): 3) | growth inhibition by drug plus 177Lu-lilotomab satetraxetan (U-2932 [3]; 1000 nM, time (day): 4) | growth inhibition by drug plus 177Lu-lilotomab satetraxetan (U-2932 [3]; 1000 nM, time (day): 5) | growth inhibition by drug plus 177Lu-lilotomab satetraxetan (U-2932 [3]; 1000 nM, time (day): 6) | growth inhibition by drug plus 177Lu-lilotomab satetraxetan (RIVA [4]; 10 nM, time (day): 3) | growth inhibition by drug plus 177Lu-lilotomab satetraxetan (RIVA [4]; 10 nM, time (day): 4) | growth inhibition by drug plus 177Lu-lilotomab satetraxetan (RIVA [4]; 10 nM, time (day): 5) | growth inhibition by drug plus 177Lu-lilotomab satetraxetan (RIVA [4]; 10 nM, time (day): 6) | growth inhibition by drug plus 177Lu-lilotomab satetraxetan (RIVA [4]; 100 nM, time (day): 3) | growth inhibition by drug plus 177Lu-lilotomab satetraxetan (RIVA [4]; 100 nM, time (day): 4) | growth inhibition by drug plus 177Lu-lilotomab satetraxetan (RIVA [4]; 100 nM, time (day): 5) | growth inhibition by drug plus 177Lu-lilotomab satetraxetan (RIVA [4]; 100 nM, time (day): 6)
Cc1c(C(=O)Nc2ccc(N3C[C@@H](C)O[C@@H](C)C3)nc2)cccc1-c1ccc(OC(F)(F)F)cc1 [LDE225 (NVP-LDE225, Erismodegib)] | 0.0297 | 0.0258 | -0.0417 | -0.121 | -0.0141 | 0.0478 | 0.023 | -0.177 | -0.0165 | -0.00347 | -0.0773 | -0.419 | -0.213 | -0.137 | -0.143 | -0.258 | 0.00969 | 0.0196 | 0.033 | 0.15 | -0.0204 | 0.153 | 0.159 | 0.189 | 0.366 | 0.504 | 0.517 | 0.547 | 0.384 | 0.483 | 0.482 | 0.47
CS(=O)(=O)N1CCc2c(-c3cnc(N)nc3)nc(N3CCOCC3)nc21 | 0.149 | 0.108 | -0.0352 | -0.0152 | 0.351 | 0.362 | 0.336 | 0.366 | 0.14 | 0.0286 | -0.0356 | -0.278 | 0.291 | 0.165 | 0.108 | 0.0361 | 0.0821 | 0.0867 | 0.0957 | 0.135 | 0.216 | 0.214 | 0.223 | 0.326 | 0.395 | 0.499 | 0.537 | 0.543 | 0.451 | 0.434 | 0.439 | 0.428
CN(C)C/C=C/C(=O)Nc1cc2c(Nc3ccc(F)c(Cl)c3)ncnc2cc1O[C@H]1CCOC1 [Afatinib (BIBW2992)] | 0.0755 | 0.0672 | 0.0124 | -0.039 | 0.0101 | 0.0989 | 0.0569 | 0.0902 | 0.0532 | -0.016 | -0.0806 | -0.333 | -0.091 | -0.147 | -0.146 | -0.262 | 0.0397 | 0.0532 | 0.0798 | 0.0941 | -0.123 | 0.0652 | 0.0526 | 0.121 | 0.437 | 0.523 | 0.544 | 0.558 | 0.389 | 0.492 | 0.493 | 0.456
O=C(/C=C/c1cccc(S(=O)(=O)Nc2ccccc2)c1)NO [Belinostat (PXD101)] | 0.222 | 0.196 | 0.137 | 0.152 | 0.961 | 0.964 | 0.974 | 0.979 | 0.107 | 0.129 | 0.11 | 0.00837 | 0.884 | 0.83 | 0.818 | 0.796 | 0.0215 | 0.0654 | 0.0711 | 0.0685 | 0.961 | 0.975 | 0.984 | 0.988 | 0.503 | 0.586 | 0.594 | 0.603 | 0.934 | 0.935 | 0.938 | 0.945
Nc1ccc(-c2ccc3ncc4ccc(=O)n(-c5cccc(C(F)(F)F)c5)c4c3c2)cn1 [Torin 2] | 0.465 | 0.318 | 0.24 | 0.244 | 0.937 | 0.963 | 0.974 | 0.981 | 0.402 | 0.267 | 0.158 | -0.141 | 0.769 | 0.804 | 0.808 | 0.781 | 0.305 | 0.238 | 0.247 | 0.312 | 0.953 | 0.97 | 0.98 | 0.986 | 0.613 | 0.549 | 0.527 | 0.515 | 0.838 | 0.874 | 0.881 | 0.887
Cc1ccc(C(=O)N(CCCN)[C@@H](c2oc3cc(Cl)ccc3c(=O)c2Cc2ccccc2)C(C)C)cc1 | 0.962 | 0.968 | 0.974 | 0.977 | 0.962 | 0.97 | 0.976 | 0.98 | 0.945 | 0.955 | 0.965 | 0.967 | 0.918 | 0.938 | 0.95 | 0.957 | 0.964 | 0.974 | 0.981 | 0.984 | 0.968 | 0.976 | 0.982 | 0.985 | 0.963 | 0.976 | 0.981 | 0.985 | 0.953 | 0.973 | 0.979 | 0.981
COC(=O)Nc1nc2cc(C(=O)c3cccs3)ccc2[nH]1 [Nocodazole] | 0.162 | 0.111 | 0.0124 | -0.0733 | 0.959 | 0.967 | 0.972 | 0.977 | -0.0176 | -0.0388 | -0.162 | -0.595 | 0.948 | 0.956 | 0.957 | 0.953 | 0.00977 | 0.0511 | 0.0524 | 0.13 | 0.971 | 0.978 | 0.982 | 0.984 | 0.402 | 0.532 | 0.541 | 0.547 | 0.956 | 0.968 | 0.974 | 0.979

Reference: the supplement of paper PMC6897291
